This is a sample that favours compounds with a hit; in the whole collection about 2.5% have one here.
ULK1 inh – blocks human autophagy kinase ULK1; O75385; AlphaScreen Atg13 phosphorylation by ULK1, luminescence; inhibition, % at 5.96 µM; 1.9% of 30,000 active; AID 1259251; in the data active = inhibition above about 43%;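 note: 0% = median of compound wells and 100% = no enzyme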
ASK1 inh – inhibitors of human ASK1 kinase; 0.99% of 22,000 active; inhibition, % at 7.44 µM; AlphaScreen MKK6 phosphorylation by ASK1, luminescence; Q99683; AID 1159602; in the data active = inhibition above about 35%;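 note: 0% = median of compound wells and 100% = no enzyme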
Numbers without * were called inactive.

CC(C)n1cnc2c(Nc3ccc(Oc4ccccc4)cc3)nc(Nc3cccnc3)nc21 was read as ULK1 inh 7.8 and ASK1 inh 14.7.
O=c1ccc(-c2ccc3cnc(Nc4ccc(-n5cnc(N6CCOCC6)n5)cc4)nc3c2)c[nH]1 was read as ULK1 inh 34.0 and ASK1 inh -13.1.
Screening c1ccc(OCCNc2cc(NCCN3CCOCC3)ncn2)cc1 returned ULK1 inh 6.2 and ASK1 inh -11.4.
`CN1CCN(C(=O)c2ccc(-c3cc(C(=O)Nc4ccc(N5CCOCC5)cc4)ccn3)cc2)CC1` gave ULK1 inh 8.1 and ASK1 inh -2.7.
For c1ccc2nc(Nc3ccc(-n4cnc(N5CCOCC5)n4)cc3)ncc2c1 the results were ULK1 inh 46.2* and ASK1 inh -6.7.
For Cc1noc(C)c1-c1nc(C(=O)NCCOc2ccccc2)cs1 the results were ULK1 inh 4.4 and ASK1 inh -0.5.
COc1ccc(CCNc2nc(Nc3ccccc3)nc3c2ncn3C2CCCCC2)cc1 was read as ULK1 inh 6.0 and ASK1 inh 25.4.
c1ccc2[nH]c(CNc3nc(Nc4ccncc4)nc4c3ncn4-c3ccsc3)nc2c1 was read as ULK1 inh 48.9* and ASK1 inh 18.2.
CC(C)n1cnc2c(NCc3ccccc3)nc(-c3ccc(C(N)=O)cc3)nc21 was read as ULK1 inh -18.5 and ASK1 inh -2.0.
For O=C(Nc1ccc(N2CCOCC2)cc1)c1ccnc(NCCN2CCOCC2)c1 the results were ULK1 inh 47.1* and ASK1 inh -18.4.
Screening N[C@H]1CC[C@@H](C(=O)Nc2cccc3cnccc23)C1 returned ULK1 inh -0.9 and ASK1 inh -8.8.
For Cc1ncn(-c2ccc(Nc3ncc(Cl)c(-c4cnn(C)c4)n3)cc2)n1 the results were ULK1 inh 66.1* and ASK1 inh -78.0.
For COc1cc(Nc2nc(Nc3ccc(NC(C)=O)cc3)c3ncn(C(C)C)c3n2)cc(OC)c1OC the results were ULK1 inh 10.2 and ASK1 inh 12.3.
For O=C(Nc1ccnc2cc(-c3ccccc3)nn12)c1c(F)cccc1F the results were ULK1 inh 1.1 and ASK1 inh -8.5.
Screening CNC(=O)c1ncccc1Nc1cc(Nc2ccc3[nH]ncc3c2)ncc1C(F)(F)F returned ULK1 inh 23.9 and ASK1 inh 5.5.
`Cc1cc(NCc2ccccc2)nc(NCc2cccnc2)n1` gave ULK1 inh 0.1 and ASK1 inh -12.1.
`Cc1nn(C)c(C)c1-c1nc(NC2CC2)c2ncn(C3CCCCC3)c2n1` gave ULK1 inh 5.4 and ASK1 inh 12.0.
Screening FC(F)(F)c1ccc(Cn2cnc3c(NCCN4CCOCC4)nc(NCCN4CCOCC4)nc32)cc1 returned ULK1 inh -34.0 and ASK1 inh 7.0.
For NC(Cc1cc(I)c(Oc2ccc(O)c(I)c2)c(I)c1)C(=O)O (configuration not stated) the results were ULK1 inh -6.8.
Screening Cc1cc(NCc2cccc(C(F)(F)F)c2)nc(-c2c(C)nn(C)c2C)n1 returned ULK1 inh -4.7 and ASK1 inh -0.4.
`Cc1cc(-c2nc(Nc3ccc(-n4cnc(N5CCOCC5)n4)cc3)ncc2Cl)no1` gave ULK1 inh 44.4* and ASK1 inh -34.6.
For COc1nc(OC)nc(Oc2ccccc2C(=O)O)n1 the results were ULK1 inh 3.5.
For COc1cc(Nc2nc(-c3ccccc3)ncc2C)cc(OC)c1OC the results were ULK1 inh 48.8* and ASK1 inh 15.7.
`CN(c1ncccc1CNc1cc(Nc2ccc3c(c2)CC(=O)N3)ncc1C(F)(F)F)S(C)(=O)=O` gave ULK1 inh 30.9 and ASK1 inh 12.1.
CC(=O)Nc1ccc(Nc2nc(NC3CCC(O)CC3)nc3c2ncn3-c2ccsc2)cc1 (configuration not stated) was read as ULK1 inh 44.4* and ASK1 inh 21.3.
`Cc1nccn1CC1CCc2c(c3ccccc3n2C)C1=O` (configuration not stated) gave ULK1 inh 1.7.
`COc1ccc(-c2ncc(C)c(Nc3cc(OC)c(OC)c(OC)c3)n2)cc1` gave ULK1 inh 66.5* and ASK1 inh 21.5.
`Cn1cc(-c2ccc3cnc(Nc4ccc(-n5cnc(N6CCOCC6)n5)cc4)nc3c2C2CC2)cn1` gave ULK1 inh 41.4 and ASK1 inh -91.2.
Screening CCOc1cc(/C=N\NC(=O)c2n[nH]c3c2CCCC3)ccc1O returned ULK1 inh 44.4*.
O=C(NCc1ccccc1)c1ccc2cncc(-c3ccccc3)c2n1 was read as ULK1 inh 73.6*.
For c1ccc(-n2cnc3c(NC4CC4)nc(Nc4ccncc4)nc32)cc1 the results were ULK1 inh 6.6 and ASK1 inh -14.3.
COc1cc2nc(Nc3ccc(N4CCOCC4)cc3)nc(Nc3ccc(OCCN4CCCCC4)cc3)c2cc1OC was read as ULK1 inh -7.5 and ASK1 inh 48.9*.
`CC(=O)Nc1ccc(Nc2nc(NCc3cccnc3)nc3c2ncn3C(C)C)cc1` gave ULK1 inh 68.5* and ASK1 inh 5.2.
Screening CN1CCc2c(C#N)c(N3CCOCC3)nc(N3CCOCC3)c2C1 returned ULK1 inh 8.2.
For c1ccc(-c2nc(NCc3cccnc3)c3ncn(-c4ccsc4)c3n2)cc1 the results were ULK1 inh 17.5 and ASK1 inh 3.1.
`N[C@@H](Cc1cc(I)c(Oc2cc(I)c(O)c(I)c2)c(I)c1)C(=O)O` gave ULK1 inh 78.7*.
`c1cc(-c2cncc(N3CCOCC3)c2)nc(Nc2ccc(-n3cncn3)cc2)n1` gave ULK1 inh 11.0 and ASK1 inh 17.1.
COc1ccc(Nc2nc(Nc3ccc(OCCN4CCCCC4)cc3)c3ncn(C(C)C)c3n2)cc1 was read as ULK1 inh 57.3* and ASK1 inh 32.6.
c1nc2nc(N3CCN(Cc4ccc5c(c4)OCO5)CC3)nc(Nc3ccc(N4CCOCC4)cc3)c2[nH]1 was read as ULK1 inh 26.3 and ASK1 inh 21.7.
For Cc1cc(Nc2ccc(OCCN3CCCCC3)cc2)nc(Nc2ccc(N3CCOCC3)cc2)n1 the results were ULK1 inh 9.0 and ASK1 inh 10.0.
COc1ccc(-c2cnc(NCc3ccccc3F)n2C)cc1 was read as ULK1 inh -3.1.
Screening c1cncc(Nc2nc(NCCN3CCOCC3)c3ncn(-c4ccsc4)c3n2)c1 returned ULK1 inh 5.8 and ASK1 inh -24.5.
For c1cc(Cn2ccnc2)cc(Nc2nccc(-c3cncc(N4CCOCC4)c3)n2)c1 the results were ULK1 inh 79.6* and ASK1 inh 5.5.
For O=C(Nc1cccc(F)c1N1CCC2(CC1)OCCO2)c1ccc(Br)o1 the results were ULK1 inh -9.5 and ASK1 inh -10.7.
For NC(=O)c1ccc(-c2nc3ncnc(NCc4nc5ccccc5[nH]4)c3[nH]2)cc1 the results were ULK1 inh 19.5 and ASK1 inh -0.9.
`CC(C)n1cnc2c(Nc3ccc(N4CCOCC4)cc3)nc(Nc3nccc4ccccc34)nc21` gave ULK1 inh 27.0 and ASK1 inh 3.1.
COc1cc(Nc2nc(C(=O)NCCN(C(C)C)C(C)C)cs2)cc(OC)c1OC was read as ULK1 inh -0.4 and ASK1 inh -13.2.
For CC(=O)c1cccc(-c2nc(NCCO)c3ncn(C4CCCCC4)c3n2)c1 the results were ULK1 inh 0.3 and ASK1 inh -1.9.

Source: PubChem
